# Results taken from the supplement of paper PMC6555819.
# Legend:
# Assay in all cases: PBM binding z-score (relative to random genomic background probes); higher = stronger binding; sequences stand for … in GC…GCGATTGACAGCGTAGAATGAAGG
# [1] = test system: RARb homodimer (NR concentration 270 nM)
# Outline: (§1)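 Scanned fluorescence from custom Agilent 4×180K protein-binding microarrays was regression-normalized. Binding z-scores use random background probes as reference. Ligand-free nuclear receptor dimers were incubated on the arrays for 1 h and detected with antibodies against each partner (one per run).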
# [2] = test system: RARg:RXRa (NR concentration 270 nM, RXRa partner concentration 90 nM)
# Outline: as §1
# [3] = test system: RARg homodimer (NR concentration 270 nM)
# Outline: as §1
# [4] = test system: RXRa DBDmut IVT, anti-RXR (DBD mutation: RXRa K156A/R161A, NR concentration 90 nM)
# Outline: as §1
# [5] = test system: RXRa homodimer (NR concentration 180 nM)
# Outline: as §1
# [6] = test system: THRa:RXRa (NR concentration 90 nM, RXRa partner concentration 90 nM)
# Outline: as §1
# [7] = test system: THRa homodimer (NR concentration 90 nM)
# Outline: as §1
# [8] = test system: VDR homodimer (NR concentration 270 nM)
# Outline: as §1
Sequence,PBM binding z-score [1],PBM binding z-score [2],PBM binding z-score [3],PBM binding z-score [4],PBM binding z-score [5],PBM binding z-score [6],PBM binding z-score [7],PBM binding z-score [8]
ATCTCCAGGTAACAAGTTCAGTGAAAGAGAGGAC,2.16,1.92,1.39,0.944,1.12,1.96,1.49,3.33
CTCGAAAGGTCGTGCTCAGGTGAGCATACCAAAC,2.63,5.53,4.45,2.21,5.55,4.12,1.23,0.533
ATAGAAAGGTCGACGAGGTGAGTATACACCGTTT,2.88,3.98,3.86,1.03,4.18,3.62,0.52,1.1
CCTCGTTGGTCAGGAGGTCACACACCGGATATGA,4.36,5.12,4.22,0.642,4.63,3.54,2.26,2.22
TCTCTTAGTTGAAGGGCAACCGACGAGTCCGTTT,1.22,0.587,0.371,1.52,0.71,0.283,0.0407,1.24
AGAATGAGGTTATTCAGATCAGGGAATTGCGGTC,0.905,1.51,1.13,2.35,2.13,2.51,0.965,1.53
CCGGCTGGGGCAGAAAGGTTACCATACCATCCGG,2.18,1.68,1.35,-1.28,1.74,0.969,-0.459,-0.229
CAAACTAGGTCACCGGAGGGTCAAAGTCCGCATG,5.26,7.83,6.79,1.19,5.89,4.24,2.21,2.78
TCATAGAGGTAAATGCTAGGTGAAAGTCCGATCT,0.335,0.753,0.235,0.932,0.849,1.94,0.361,-0.248
ATATGAAGGTTAGCTGGGGTCATTCAGACTAGGC,4.37,4.69,3.82,1.97,6.06,5.24,3.38,5.65
ACTAGCAGGCCAAGTTTGTGTCACTCAAACAAAG,0.267,0.00878,0.0859,-0.193,-0.545,-0.0341,-0.316,0.051
CATACAGGGTCAGGTAGGCCAGAGTAGGGACGGC,3,4.2,4.14,0.816,4.12,2.93,0.964,1.14
TTACCAAGGTGAAAGGTCGTGGATGCACGCCTTG,2.98,5.09,2.53,0.256,6.85,3.45,0.939,0.435
ACTAGCAGGCCAAGGGTCACTGAAGATTAGTCCG,3.8,4.5,3.97,0.371,4.49,2.68,-0.0402,0.94
ATCTCCAGGTAAGACTCAGTTCAGTGAAGAACGC,0.752,0.584,0.474,0.412,0.366,1.1,1.32,1.27
ATCGAAAGGTCGACGAGGTGAATATACACCGTTT,2.97,4.55,3.93,1.7,4.64,4.06,1.54,1.84
AGTCAAAGTTCAGGATGAGGTAACGTAAAGCACG,3.38,4.78,4.82,2.73,3.26,4.21,1.73,2.09
GATACAGGGTCAGCTAGAGGCCAGATTATGGAAA,3.59,6.4,4.49,1.25,4.05,3.2,0.619,0.715
TCTTGCAGATCAACAGGAGGTTAAGAAAGATCGA,0.407,0.798,0.138,0.162,0.749,0.859,-0.241,-0.1
TGAATGAGCTTAAAGATCAGGGAACGTGGCGTCG,-0.993,-0.123,-0.307,-1.41,0.0598,-0.475,-0.628,-0.391
CGAACTGGGTCAAGGACAGTGAATCTCCGCACGC,2.55,3.53,3.36,0.955,2.54,2.76,1.56,0.325
TCTTATAGGTAAATGCTAGGTGAAAGTCCGATCT,0.569,0.602,0.586,1.88,0.669,1.52,0.924,0.694
GCTATTAGTTGAAAGGGCAACCTAATGATTCTCG,2.01,1.35,1.38,0.966,1.24,0.901,-0.0101,0.284
ATCTCTAGGTAACAAGTTCACTGAAAGAGAGGAC,2.61,2.27,2.04,1.69,1.87,2.12,1.03,3.99
TCATATAGGTAAAAGCTGAAAGTCGGTGTGGTAA,-0.59,-0.0558,-0.318,1.45,0.496,-0.258,-0.715,-0.102
TCTCGGAGGACACGATAGGTCAGAGCTCGACATC,3.02,2.49,3.18,0.695,1.43,2.47,0.393,0.242

Sequence,PBM binding z-score [1],PBM binding z-score [2],PBM binding z-score [3],PBM binding z-score [4],PBM binding z-score [5],PBM binding z-score [6],PBM binding z-score [7],PBM binding z-score [8]
ACTAGTTGGTCAGCTGAGGTTACACACAATTCGG,2.03,1.46,1.69,0.642,1.31,3.86,1.97,1.01
TAGCCTAGGTCATGGGGCCAGTATAGTACGCATC,3.29,4.5,4.7,0.621,3.6,3.49,1.43,1.05
TCATATAGGTTAATGCTAGGTGAAAGTCCGATCT,1.41,1.98,1.16,1.64,1.48,2.53,1.08,0.748
GTACCAAGGTGAATAGCTCGTTGATGAGTAGGCG,0.121,0.285,0.489,-0.348,0.453,1.15,0.236,-0.63
ATCGAAAGCTCGACGAGGTGAGTATACACCGTTT,-0.193,-0.12,0.303,-0.125,0.189,1.02,0.249,-0.291
CCTAGTTGGTCAGGAGTTCACACACCGGATATGA,3.04,3.12,2.47,2.09,2.32,1.5,1.07,4.81
AATCCAGGGTCACTAGGCCAGAGTAGGTACGAAT,3.4,5.39,4.98,2.49,5.55,3.54,1.29,2.57
ATATGTAGGTTCAGGGTCATTCAGGTTGGTTCGC,3.58,4.1,3.01,3.37,5.25,3.92,3.36,6.06
TCTTGTAGATCAAGCAGGTCAAGAAAGCCTGAGT,2.28,1.43,1.35,0.714,1.66,2.01,0.223,0.53
AGTCAAAGTTCAGGACAAGGTAACGTAAAGCACG,3.29,5.05,5.13,3.14,3.26,4.05,2.59,2.15
CAACCTAGGTCAGGGCCAGTATAGGAGGAACGTT,2.7,3.49,4.18,0.0707,2.07,2.12,0.435,-0.128
ACAGACAGGTGAGTGAAGGTAACGCAGCTGGACG,0.215,0.259,0.522,-0.546,0.362,1.83,-0.423,-0.319
GCGACTGGGGCAAAGCGGGTTACCATAAGGTTGG,0.945,0.446,0.469,-0.587,0.545,2.47,0.0771,-0.483
GCTTGTAGATCTAGGTTAAGAAAGACTAAGCTAA,-0.325,-0.324,-0.326,-0.252,-0.074,0.276,-0.767,-0.721
TGTCAAAGTCCAAAGGTAACGTAAGTATCCACAC,1.08,1.64,1.23,0.368,0.946,1.11,-0.182,0.0854
ACTAGTTGGTTAGCTGAGGTCACACACAATTCGG,4.12,3.62,3.42,1.62,3.95,4.7,5.36,3.78
CAAACTAGGTCAAGAGGTCCAAGTCCGCTTCCCG,3.2,4.03,4.37,1.42,2.65,2.55,0.871,1.74
TCTCGGAGGACACGAAAGTCAGAGCTTTCCAGAG,0.384,0.378,1.08,0.647,-0.0691,1.21,0.236,-0.621
GTACAAAGGTGAATAGGTCGTTGATGAGTAGGCG,3.11,4.37,2.79,0.47,3.43,1.72,-0.0459,0.65
CCTATTAGTTGACCATATGGGCAACCGAAGCTCG,0.53,0.405,0.481,0.486,0.208,0.00602,0.303,0.527
GGAACGACGGCAAAGTTGATAGCATCTGTCGACG,-0.736,-0.162,-0.0781,-0.543,0.157,-0.802,-1.24,-0.637
GCTATTAGTTGAAAGGTCAACCGAATGATTCTCG,5.01,6.07,5.57,1.88,7.11,3.83,1.41,2.06
CAAACTCGGTCACCGGAAGGTCAAAGTCCGCATG,5.22,6.88,6.29,1.12,4.82,3.44,1.59,2.65
ACTATTACTTGACTTAGGGCAACCGATACGACGC,1.06,0.943,1.1,0.983,0.745,0.888,1.1,0.484
CCTAGCAGGCCATGGTCACTCAAGCATTTCGCTT,0.33,-0.134,0.141,-0.0842,-0.236,-0.37,-0.618,-0.529
TGAATGTGGTTAAAGATCAGGGAACGTGGCGTCG,-0.107,0.0115,-0.196,-0.526,0.126,-0.141,-0.0512,-0.00679
